# The list is not random: actives were taken first. Their share in the collection is about 3.5%.
# FBW7 act = FBW7 E3 ligase activators, primary screen, biochemical, AlphaScreen, human | AlphaScreen FBW7–phospho-cyclin E peptide binding, activator screen | F-box/WD repeat-containing protein 7 (Homo sapiens), Q969H0 | 0.13% of 650,000 active | normalized activity (activation), % at 26.1 µM; in the data active means normalized activity above about 1.9%;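 further: purified mutant Fbw7 with reduced substrate affinity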
# TEAD-YAP inh = TEAD-YAP interaction inhibition, primary screen, TEAD-YAP interaction inhibitor project, luminescence, HEK-TIYL cells; TEAD-Gal4/YAP UAS-luciferase luminescence; inhibition, % at 9.12 µM; 1.4% of 640,000 active; AID 1259422, 2018; in the data active means inhibition above about 32%;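 further: 0% = median of test compound wells and 100% = reference inhibitor wells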
# MITF primary = MITF inhibitors, primary screen, biochemical, AlphaScreen, human | inhibition, % at 2.6 µM | 0.91% of 650,000 active | AID 1259374, 2018 | Microphthalmia-associated transcription factor (Homo sapiens), O75030 | AlphaScreen MITF homodimerization, bead proximity signal; in the data active means inhibition above about 50%;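 further: 0% = vehicle wells with protein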
# Target sequence (O75030 whole entry, looked up): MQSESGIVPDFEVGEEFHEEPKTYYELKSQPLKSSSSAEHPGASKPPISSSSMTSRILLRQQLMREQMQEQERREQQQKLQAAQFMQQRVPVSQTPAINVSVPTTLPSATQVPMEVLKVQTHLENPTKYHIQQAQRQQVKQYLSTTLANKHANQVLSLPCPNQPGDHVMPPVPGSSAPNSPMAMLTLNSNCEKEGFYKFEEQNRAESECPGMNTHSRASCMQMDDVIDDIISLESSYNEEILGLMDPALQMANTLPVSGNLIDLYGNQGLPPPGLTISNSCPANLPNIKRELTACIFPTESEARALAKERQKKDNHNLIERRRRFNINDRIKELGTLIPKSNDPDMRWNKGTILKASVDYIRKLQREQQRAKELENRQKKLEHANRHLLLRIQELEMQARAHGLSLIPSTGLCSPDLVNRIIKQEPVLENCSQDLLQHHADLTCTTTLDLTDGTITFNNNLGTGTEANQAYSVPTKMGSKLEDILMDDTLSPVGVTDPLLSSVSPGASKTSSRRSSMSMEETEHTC
# GPR151 activ = activators of human GPR151, primary screen, cell-based, PathHunter beta-arrestin, luminescence; G-protein coupled receptor 151 (Homo sapiens), Q8TDV0; PathHunter beta-arrestin GPR151 cells; activation, % at 11.2 µM; 1% of 650,000 active; in the data active means activation above about 4.9%;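 further: 0% = median of compound wells and 100% = cells with positive control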
# MITF inh conf = MITF inhibitors, retest of hits, confirmation, biochemical, AlphaScreen, triplicate | shares compounds with MITF primary | AlphaScreen MITF homodimerization, biotin/His-MITF beads | inhibition, % at 2.6 µM | 16% of 4,700 active | AID 1259372, 2018;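 active means inhibition above a cutoff derived from the DMSO control wells, cut at about 28% in these data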;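 further: 0% = MITF dimer wells with DMSO only; inhibitors lower the bead chemiluminescence by keeping MITF from dimerizing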
# AS interf ctr = AlphaScreen optical interference compounds, counter-screen for MITF inhibitor project, biochemical, triplicate | shares compounds with MITF primary | LysRS AlphaScreen counterscreen, signal interference | inhibition, % at 2.6 µM | 7.6% of 4,700 active;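 active means inhibition above a cutoff derived from the DMSO control wells, cut at about 30% in these data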
# Numbers without * were called inactive; x = not tested or not shown.
SMILES,FBW7 act,TEAD-YAP inh,MITF primary,GPR151 activ,MITF inh conf,AS interf ctr
COc1cc(CN2CCN(Cc3cccc4ccccc34)CC2)cc(OC)c1,-0.2,9.4,73.7*,-1.2,-11.3,4.0
Cc1ccccc1-n1cc2c(=O)n(C)c(=O)n(C)c2c1,0.0,-14.1,-23.9,-1.6,x,x
c1ccc(OCc2nc3ccccc3n2CC2CCN(Cc3ccccn3)CC2)cc1,-0.6,4.7,90.2*,0.0,15.1,22.9
CCCS(=O)(=O)N1CCN(Cc2cc(OC)c(O)c(OC)c2)CC1,0.3,2.0,55.6*,-1.5,-2.0,10.9
OCCN(Cc1ccccc1)Cc1cccc(C(F)(F)F)c1,0.1,-8.4,51.8*,-0.6,-12.5,-3.6
O=C(CSc1nc(NC2CCCCC2)c2ccccc2n1)NC1CCCCC1,-0.1,8.0,58.3*,2.6,3.3,6.0
CCCCCCN(CCCCCC)CC(=O)Nc1c2c(nc3ccccc13)CCC2,-0.3,-2.5,71.2*,0.8,20.9,17.2
COc1ccccc1NC(=O)C1=C(C)NC(SCC(=O)c2ccc(F)cc2)=C(C#N)C1c1ccco1 (stereo not given),0.7,-16.2,3.4,-1.2,x,x
C/C=C/c1ccc(OCCCN2CC(C)OC(C)C2)c(OC)c1 (stereo not given),-0.1,-4.1,49.8,-1.2,x,x
COc1ccc(CCNC(=O)c2cc3c(=O)n4ccccc4nc3n2C)cc1OC,-0.1,-6.8,-2.5,1.3,x,x
Cc1cc(C)c(OCCOCCN2CCNCC2)c(C)c1,-0.2,-0.6,9.7,-1.3,x,x
COc1cc(C(=O)N2CCCc3ccccc32)cc(OC)c1OC,-0.2,-0.9,9.5,0.6,x,x
CCOC(=O)N1CCN(C(=O)C2CCN(Cc3ccc(Cl)cc3)CC2)CC1,0.1,-0.4,54.4*,0.5,9.5,8.5
NNc1nc(NN)nc(Nc2ccccc2)n1,-2.0,3.2,65.2*,-1.7,97.4*,100.3*
c1ccc(-c2cc(N3CCOCC3)nc(-c3ccccn3)n2)nc1,-1.0,45.2*,113.2*,-0.8,116.6*,100.3*
Clc1ccc(SCCN2CCNCC2)cc1,-0.4,10.6,30.7,-0.2,x,x
NC(=O)C1CCN(Cc2ccc(Cl)c(Cl)c2)CC1,0.3,4.7,53.2*,-0.5,-1.9,3.2
COc1ccc(C)cc1N(CC(=O)Nc1ccc(F)cc1F)S(C)(=O)=O,-0.1,-6.5,51.5*,-0.3,-1.6,13.0
N#CC1=C2SCN(c3ccc(F)cc3)CN2C(=O)CC1c1ccccc1[N+](=O)[O-] (stereo not given),-0.2,-10.9,3.7,0.1,x,x
CCN(CC)CC(O)CN1CCN(C(=O)c2ccccc2)CC1 (stereo not given),-0.2,-5.6,52.0*,-1.6,11.0,10.4
COc1cccc(-c2cnc(NCc3ccc(F)cc3)n2C)c1,0.1,4.6,48.8,0.3,x,x
O=[N+]([O-])c1ccccc1S(=O)(=O)N1CCN(Cc2cccs2)CC1,-0.3,-4.3,54.6*,1.5,9.1,13.4
Cc1nc2nc[nH]n2c(=O)c1NS(=O)(=O)c1ccc2c(c1)n(C)c(=O)n2C,-0.1,4.2,63.9*,-1.2,-3.4,-5.5
CCOC(=O)C(C)NC(=O)c1cc2c(=O)oc3ccc(C)cc3c2s1 (stereo not given),0.0,1.5,-6.7,0.8,x,x
CCOc1ccc(O)c(/C=N/NC(=O)/C(=C\c2cccs2)NC(=O)c2ccccc2)c1,0.1,8.3,-1.2,-0.2,x,x
C=CCc1cc(C)ccc1OCCCN1CC(C)OC(C)C1 (stereo not given),0.3,-15.0,53.4*,-0.7,2.1,-1.0
CCC(C)c1ccccc1OCCOCCN(C)C (stereo not given),-0.3,0.1,86.2*,0.6,12.8,13.5
Cc1cc(Cl)ccc1N(CC(=O)NCC1CCCO1)S(=O)(=O)c1ccccc1 (stereo not given),0.6,14.4,72.6*,-1.5,4.2,9.2
Cc1ccccc1CN1CCN(C(=O)c2ccccc2)CC1,0.1,1.6,36.8,-0.6,x,x

# Source: PubChem BioAssay (The Scripps Research Institute Molecular Screening Center)
